Experimental data: PubChem BioAssay (NCI)
The panel holds about 83,000 compounds, 20% with a hit somewhere; the sample as a whole holds those more often.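 Method: cells in 96-well plates; compound added at one concentration; 48 h incubation; percent growth measured; values under 10 scored active.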 Values without a mark were called inactive. Calls of active or inactive are those of the source.

test system: HL-60(TB) leukemia; assay: NCI-60 one-dose screen, 48 h (100 = growth as untreated, 0 = no growth, -100 = all killed); conditions: 10 µM unless noted

Compound | growth
CC/C=C\C/C=C/C=C1/C(=O)C=C[C@@H]1C/C=C\CCCC(=O)OC | 8.98% (active)
COc1cc(-c2nccc3[nH]c(-c4cccc5[nH]ccc45)nc23)cc(OC)c1OC | -41.1% (active)
Nc1nc(Cl)cc(Cl)n1 | 74.2%
COc1cc(NC(=O)c2cc(O)c(CC=C(C)C)c(O)c2)cc2c1O[C@]1(C)CC[C@@H](O)C(C)(C)[C@H]1C2 | 9.12% (active)
